Experimental findings from the supplement of paper PMC8728848 are described below.

This is one part of a sample in which the strongest signals are shown more often than they occur.

What all share (assay): glycan array binding signal (z-score within array); higher = stronger binding
Common to all, as to details: glycan notation: IUPAC condensed, linker removed

Test [1] concerns the target Fuc(a1-2)Gal(b1-4)GlcNAc(b1-3)Gal(b1-4)GlcNAc(b1-3)Gal(b1-4)GlcNAc. A digest of the protocol: (§1)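 Negative Z-scores can be read as non-binding. The Z-score is calculated within each array and then averaged across arrays of one protein sequence at different concentrations or buffers and across linkers. Arrays, 3228 in all, were curated from the Consortium for Functional Glycomics database and kept only where the protein sequence was available.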

For test [2], the target named is Fuc(a1-2)Gal6S(b1-4)GlcNAc. A digest of the protocol:
as §1

In test [3] the target is Fuc(a1-3)[Gal3S(b1-4)]Glc6S. A digest of the protocol:
as §1

Test [4] deals with Fuc(a1-3)[Gal3S(b1-4)]GlcNAc6S. A digest of the protocol: as §1
Test [5] concerns the target Fuc(a1-3)[GalNAc(b1-4)]GlcNAc. A digest of the protocol: as §1
The target of test [6] is Gal(b1-4)GlcNAc(b1-3)[Gal(b1-4)GlcNAc(b1-6)]GalNAc. An outline of the steps: as §1
For test [7], the target named is Gal3S(b1-3)[Fuc(a1-4)]GlcNAc. A digest of the protocol: as §1
Another test addresses Gal3S(b1-4)Glc. An outline of the steps: as §1
The next test concerns the target Gal3S6S(b1-4)GlcNAc6S. An outline of the steps:
as §1

A further test deals with GalNAc(b1-3)Gal. A digest of the protocol: as §1
In test [8] the target is GlcNAc(b1-4)Gal(b1-4)GlcNAc. An outline of the steps:
as §1

The target of test [9] is Neu5Ac(a2-3)Gal(b1-4)[Fuc(a1-3)]GlcNAc6S. An outline of the steps: as §1
In test [10] the target is Neu5Ac(a2-3)[GalNAc(b1-4)]Gal(b1-4)GlcNAc. A digest of the protocol: as §1
A further test concerns the target Neu5Ac(a2-6)Gal(b1-4)Glc. An outline of the steps: as §1
The target in test [11] is Neu5Ac(a2-6)Gal(b1-4)GlcNAc(b1-3)Gal(b1-4)[Fuc(a1-3)]GlcNAc(b1-3)Gal(b1-4)[Fuc(a1-3)]GlcNAc. An outline of the steps: as §1
The target of test [12] is Neu5Ac(a2-8)Neu5Ac(a2-8)Neu5Ac. An outline of the steps:
as §1

Test [13] concerns the target Neu5Ac(a2-8)Neu5Ac(a2-8)Neu5Ac(a2-3)[GalNAc(b1-4)]Gal(b1-4)Glc. An outline of the steps: as §1
In a further test the target is Neu5Ac(b2-6)GalNAc. An outline of the steps:
as §1

B1: L-Selectin (Mus musculus), P18337 (protein)
chain: MVFPWRCEGTYWGSRNILKLWVWTLLCCDFLIHHGTHCWTYHYSEKPMNWENARKFCKQNYTDLVAIQNKREIEYLENTLPKSPYYYWIGIRKIGKMWTWVGTNKTLTKEAENWGAGEPNNKKSKEDCVEIYIKRERDSGKWNDDACHKRKAALCYTASCQPGSCNGRGECVETINNHTCICDAGYYGPQCQYVVQCEPLEAPELGTMDCIHPLGNFSFQSKCAFNCSEGRELLGTAETQCGASGNWSSPEPICQVVQCEPLEAPELGTMDCIHPLGNFSFQSKCAFNCSEGRELLGTAETQCGASGNWSSPEPICQETNRSFSKIKEGDYNPLFIPVAVMVTAFSGLAFLIWLARRLKKGKKSQERMDDPY
Turning to B1, the “glycan array binding signal (z-score)” value was -0.485 in test [1]; -0.072 in [2]; 3.99 in test [3]; 4.9 in test [4]; -0.454 in test [5]; -0.393 in test [6]. Moreover, the “glycan array binding signal (z-score)” value is 3.61 in [7]; 0.558 with Gal3S(b1-4)Glc; 4.38 in the test with Gal3S6S(b1-4)GlcNAc6S; -0.436 in the test with GalNAc(b1-3)Gal; -0.044 in test [8]; 8.82 in test [9]. In addition, the “glycan array binding signal (z-score)” value was -0.282 in [10]; -0.214 in the test with Neu5Ac(a2-6)Gal(b1-4)Glc; -0.252 in test [11]; -0.493 in [12]; -0.235 in [13]; -0.495 in the test with Neu5Ac(b2-6)GalNAc.
